Measurements taken from PubChem BioAssay (NCI).
About 83,000 compounds went through this panel and 20% of them were active in at least one assay; those are over-represented in the sample as a whole.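 Plates (96-well) were seeded with cells, treated with compound at one concentration, and incubated for 48 hours before percent growth was determined.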 A number with no mark means an inactive call. The source made the active and inactive calls. Rule for the calls: active = growth percent below 10; inactive = the rest.

Assays:
Assay in all cases: NCI-60 one-dose screen, 48 h (100 = growth as untreated, 0 = no growth, -100 = all killed)
Conditions in all cases: 10 µM unless noted
DU-145 prostate = tested on: DU-145 prostate
K-562 leukemia = tested on: K-562 leukemia
MALME-3M melanoma = tested on: MALME-3M melanoma
MDA-MB-231 breast = tested on: MDA-MB-231 breast
RXF 393 renal = tested on: RXF 393 renal
SF-268 CNS = tested on: SF-268 CNS
SF-295 CNS = tested on: SF-295 CNS
SF-539 CNS = tested on: SF-539 CNS
UACC-257 melanoma = tested on: UACC-257 melanoma
M14 melanoma = tested on: M14 melanoma

Compound	growth (DU-145 prostate)	growth (K-562 leukemia)	growth (MALME-3M melanoma)	growth (MDA-MB-231 breast)	growth (RXF 393 renal)	growth (SF-268 CNS)	growth (SF-295 CNS)	growth (SF-539 CNS)	growth (UACC-257 melanoma)	growth (M14 melanoma)
COc1cc(C2C3=C(COC3=O)N(CCO)c3cc4c(cc32)OCO4)cc(OC)c1O (stereo not given)	11.3%	27.9%	35.3%	54%	13.1%	51.1%	8.07% (active)	12.7%	14.5%	9.86% (active)
COc1cc(OCc2cccc(-c3ccc(C(O)c4nccs4)cc3)c2C)cc(OC)c1C=O (stereo not given)	53.6%	18%	7.88% (active)	54.5%	59.5%	65%	35.1%	69.4%	13.3%	32%
CN(C)C(=S)SCN1C(=O)c2ccc([N+](=O)[O-])cc2S1(=O)=O	94.3%	77.8%	92.8%	106%	113%	99.9%	101%	102%	102%	103%
COc1ccc(/C=C/C(=O)N2CCC(O)CC2)cc1OC1CCCC1	110%	102%	109%	103%	118%	101%	101%	95.8%	101%	107%
O=C(c1ccc2ncc(-c3nc(NC4CC4)ncc3F)n2c1)N1CCOCC1	11.3%	73.6%	71.2%	49.8%	-48.7% (active)	1.39% (active)	19.6%	-0.925% (active)	46.1%	
C=C[C@H]1C[C@@H]2C[C@@H]3[C@H]4C/C=C\C(=O)NCCCC5NC(=O)C(=C(O)/C=C/[C@@H]4CC(=O)[C@H]3[C@@H]2[C@H]1C)C5=O (stereo not given in full)	-95.7% (active)	-58.1% (active)	-72% (active)	-75.6% (active)	-85.6% (active)	-88.6% (active)	9.25% (active)	-81.1% (active)	-89.1% (active)	
O=c1[nH]c(=O)n(Cc2ccc(F)cc2)cc1F	110% [50 µM]	86.7% [50 µM]	101% [50 µM]	101% [50 µM]	111% [50 µM]	99.1% [50 µM]	101% [50 µM]	100% [50 µM]	83.9% [50 µM]	109% [50 µM]
O=c1c2cc(F)ccc2oc2c(NCCNCCO)nc3ccccc3c12	35.8%	-36.9% (active)	56.4%	40.4%	34.3%	47.5%	63.6%	46.3%	92%	60.1%
Cc1ccc(NS(=O)(=O)c2ccc(-c3cnc(C4CC4)o3)cc2)cc1	49.7%	14.6%	47.9%	44.7%	26.5%	50.1%	19.9%	26.7%	55.1%	9.71% (active)
COc1ncnc2c1ncn2C/C(Br)=C(\Br)CCl	36.8%	7.96% (active)	-6.59% (active)	41.8%	70.1%	11.6%	97.2%	11.8%	-40.5% (active)	-24.6% (active)
O=c1[nH]c(=S)c2c(n1CCCO)CCC2	108%	93.4%	92.9%	102%	113%	100%	102%	104%	96.7%	97%
COC1(OC)C2(Cl)C=C(c3ccccc3)C1(Cl)C(Cl)=C2Cl (stereo not given)	113%	88.8%	97.9%	110%	104%	101%	93.9%	91.5%	90.1%	97.2%
COc1ccc(C(=O)C2=CC(=O)C(=O)C2)cc1OC	111%	116%	114%	124%	106%	103%	100%	95.5%	115%	107%
Cc1ccc2nc(NC(=O)CSC(=S)N3CCN(Cc4ccccc4)CC3)sc2c1	-96.9% (active)	11.8%	-58% (active)	-7.45% (active)	-58% (active)	-14.9% (active)	-13.1% (active)	1.99% (active)	-63.4% (active)	-56.7% (active)
C=CC[P+](c1ccccc1)(c1ccccc1)c1ccccc1	79.4%	27.2%	47.8%	67.9%	95.3%	79.2%	80%	61.1%	-3.34% (active)	62.4%
O=C(N/N=C/c1ccc(OC(F)F)c(OC2CCCC2)c1)c1cnn2c1NC(c1ccccc1)C2 (stereo not given)	85.7%	38.6%	108%	81.9%	76.9%	64.2%	80.3%	81%	88.2%	82.9%
CCCCCCCC/C=C\CCCCCCCCOc1cccc(CC(=O)NCC[N+]2(C)CCCCC2)c1	84.5%	46.2%	79.1%	71.2%	-2.16% (active)	61.6%	87.5%	99.1%	98.5%	84.4%
COC(=O)c1c2c(c(C)[n+]([O-])c1C)C(=O)C=C(NCc1ccc(Cl)cc1)C2=O	-83.7% (active)	1.55% (active)	-95% (active)	-20.7% (active)	-31.7% (active)	0.305% (active)	-59.7% (active)	-89.8% (active)	-84.7% (active)	-85.5% (active)
N#C/C(=C\c1ccc[nH]1)c1cc2ccccc2[nH]1	80%	42.5%	88%	59.7%	92.5%	78.1%	53.7%	79.7%	69.9%	80.3%
CN1CCN(C)c2cncc(Br)c2C1=O	114%	102%	99.3%	106%	105%	102%	-85% (active)	109%	90.3%	
NC1=NC(c2ccccc2OS(=O)(=O)c2ccc(Br)cc2)n2c(nc3ccccc32)N1 (stereo not given)	109%	74.4%	104%	80.1%	109%	95.1%	99.1%	96%	96.8%	
COc1ccc(/C=N/OCC(O)CN2CCC(O)CC2)cc1OC1CCCC1 (stereo not given)	109%	100%	108%	99.7%	115%	94.7%	104%	101%	109%	94.3%
COc1cccc2c(=O)c3c(sc12)c(NCCN(C)C)nc1ccccc13	3.35% (active)	-60.5% (active)	36.7%	12.3%	3.02% (active)	20.7%	36%	22.5%	29.3%	
CN1CCN(C(=O)OCCOCCOC(=O)N2CCN(C)CC2)CC1	111%	106%	133%	94.9%	87.8%	102%	85.9%	97.9%	94.2%	103%
O=C1CN2CCC1C/C2=C\c1ccnc2c(Cl)cccc12 (stereo not given)	111%	95.7%	112%	90.1%	107%	101%	91.2%	110%	95.2%	103%
O=C1/C(=C/c2ccc(Cl)cc2)N=C(c2ccccc2)N1CCc1cccs1	48.4%	62.3%	65%	64.8%	69.9%	74.7%	51.5%	40.3%	56.3%	42.2%
